Source: PubChem BioAssay (several laboratories)
This is a sample that favours compounds with a hit; in the whole collection about 3.2% have one here.
esBAF inh = inhibitors of esBAF chromatin remodeling in mouse ES cells; Bmi1-luciferase knock-in reporter, 24 h; 100% = twice the neutral-well signal; reporter increase, % at 12.5 µM; actives 2% (n = 350,000); in the data active = activation above about 40%;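 also: a rise in the Bmi1 reporter signal indicates esBAF inhibition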
Rtt109 Vps75 = inhibitors of Candida albicans Rtt109/Vps75 histone acetyltransferase. purified Rtt109/Vps75, ThioGlo CoA-SH fluorescence, 4 h. inhibition, % at 34.9 µM. actives 0.16% (n = 330,000);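 active = inhibition of at least 50% in every replicate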
DYRK1A inh = Dyrk1A (rat) kinase inhibition | Q63470 | ADP-Glo luminescence, NFATc1 peptide | inhibition, % at 12.5 µM | actives 0.43% (n = 310,000) | AID 504441; in the data active = inhibition above about 50%
SMARCA2 act = SMARCA2 function activation, primary screen; activation, % at 9.1 µM; MG213 cells, MMTV-luciferase reporter, dexamethasone, overnight; AID 652017; actives 1% (n = 370,000); in the data active = activation above about 7.8%
CDK5 inh = blocks human CDK5/p35 kinase activity; Q00535+Q15078; Recombinant CDK5/p35, ADP-Glo luminescence, 60 min; inhibition, % at 10 µM; actives 0.01% (n = 330,000); AID 488839;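 active = highest replicate inhibition of at least 50% and at least 75% of replicates reaching 50%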
dFosB act-1 = mouse delta FosB homodimer activation; purified delta FosB, TAMRA-CDK5 oligo fluorescence polarization; percent of positive-control signal above neutral wells; actives 0.99% (n = 340,000); activation, % at 25 µM; P13346;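 active = mean activation above about 17%, with every replicate also reaching it, limit read from the data, passing the limit was not always enough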
Target sequence (P13346 whole entry, looked up): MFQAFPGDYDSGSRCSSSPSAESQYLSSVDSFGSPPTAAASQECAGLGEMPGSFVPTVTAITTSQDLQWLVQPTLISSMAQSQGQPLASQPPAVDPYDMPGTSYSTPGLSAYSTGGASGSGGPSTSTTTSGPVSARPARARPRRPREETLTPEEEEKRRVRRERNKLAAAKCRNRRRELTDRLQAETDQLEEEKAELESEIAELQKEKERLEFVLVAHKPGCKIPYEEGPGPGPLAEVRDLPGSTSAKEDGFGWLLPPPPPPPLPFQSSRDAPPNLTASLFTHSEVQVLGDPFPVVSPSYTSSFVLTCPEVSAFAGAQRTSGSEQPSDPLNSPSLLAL
dFosB act-2 = activators of mouse delta FosB homodimer DNA binding | 2,400 tested, under 10 active | AID 588690 | purified delta FosB, TAMRA-CDK5 oligo fluorescence polarization; normalised: neutral wells 0, positive control 100 | activation, % at 24.9 µM | shares compounds with dFosB act-1;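 active = highest replicate activation at or above 34% and every replicate reaching that threshold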;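 also: higher polarization means more probe DNA bound by delta FosB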
Hits are given with their value; . = inactive; ? = inconclusive; / = no result shown.

SMILES	esBAF inh	Rtt109 Vps75	DYRK1A inh	SMARCA2 act	CDK5 inh	dFosB act-1	dFosB act-2
COc1ccc(NC(=O)Cn2cc(C#N)c3ccccc32)cc1	/	.	/	.	.	42	.
O=C(Nc1ccc(N2CCOCC2)cc1)c1ccc2ncsc2c1	.	.	.	.	.	.	/
COCCSc1nc(N)c(NC(=O)c2ccc(OC)cc2)c(=O)[nH]1	/	.	.	.	.	.	/
CN1[C@H](C(=O)Nc2ccccc2)[C@@H](CO)[C@@H]2Cn3c(ccc(-c4ccc(F)cc4)c3=O)[C@@H]21	.	/	/	/	/	/	/
COc1cccc(NC(=O)COc2ccc3c(c2)CCC3)c1	/	.	.	.	.	.	/
CC(=O)c1cccc(NC(=S)NC(=O)c2ccccc2Cl)c1	/	.	.	.	.	.	/
Cc1ccc(-c2nnn(CC(=O)Nc3ccc(S(=O)(=O)N4CCC(C)CC4)cc3)n2)cc1	.	.	.	.	.	68	.
Cc1cc(NC(=O)CSc2nc(N)c(NC(=O)c3ccccc3F)c(=O)[nH]2)no1	.	.	.	.	.	22.0	.
COc1cc2c(-c3ccc(O)cc3)nc3c(c(C)nn3-c3ccccc3)c2cc1OC	/	.	.	.	.	27.3	.
COC(=O)c1ccc2nc(C)c(C)nc2c1	/	.	.	.	.	.	/
Cc1ccc(S(=O)(=O)Nc2cccc3c2O[C@@H](CN(C)C)[C@H](C)CN([C@H](C)CO)C3=O)cc1	.	/	/	/	/	/	/
COc1ccccc1OCCC(=O)N1CCN(c2ccccc2OC)CC1	/	.	.	.	.	.	/
O=c1c(-c2c(O)cc(O)c3c2O[C@H](c2ccc(O)cc2)CC3)c(-c2ccc(O)cc2)oc2cc(O)cc(O)c12	.	.	.	/	.	31	.
Cc1cc(Cl)ccc1NC(=S)N1CCN(C(=O)C2CCCO2)CC1 (centres undefined)	/	.	.	.	.	.	/
COc1cccc(NC(=O)C2CC2(c2cccc(OC)c2)c2cccc(OC)c2)c1 (centres undefined)	/	.	.	.	.	.	/
CCc1ccc(CNC(=O)CCn2nc(C)c3c(C)n(-c4ccccc4)nc3c2=O)cc1	.	.	.	.	.	73.4	.
C/C(=N\NC(=O)c1nnn(-c2nonc2N)c1CSc1ccccc1)c1ccco1	.	.	.	.	.	38.1	.
Cc1ccc(NC(=O)CNCc2ccccc2OCC(=O)Nc2ccc(I)cc2)cc1	/	/	/	.	/	/	/
O=C([C@@H]1[C@@H](CO)[C@@H]2Cn3c(cccc3=O)[C@@H]2N1Cc1ccccc1Cl)N1CCOCC1	.	/	/	/	/	/	/
C[C@H](CO)N1C[C@H](C)[C@H](CN(C)CC2CC2)Oc2cc(C#Cc3ccccc3F)ccc2S1(=O)=O	.	/	/	/	/	/	/
C[C@@H]1CCCCO[C@@H](CN(C)C(=O)CCCN(C)C)[C@H](C)CN([C@@H](C)CO)C(=O)c2cc(NC(=O)c3ccncc3)ccc2O1	.	/	/	/	/	/	/
O=C(N/N=C/c1ccncc1)c1ccc(NC(=O)c2ccc(Cl)cc2)cc1	/	.	.	.	.	65.2	.
Cc1cc(C)c(NC(=O)CN(C)C(=O)c2ccc(OCc3ccccc3)cc2)c(C)c1	.	.	/	.	.	.	/
COc1ccc2nc(NC(=O)c3ccc4ncsc4c3)sc2c1	67.5	.	.	/	.	21.6	.
Cc1ccc2c(c1)NC(=O)c1cc([N+](=O)[O-])ccc1O2	/	.	.	.	.	31	.
SMILES	esBAF inh	Rtt109 Vps75	DYRK1A inh	SMARCA2 act	CDK5 inh	dFosB act-1	dFosB act-2
CCCNC(=O)Nc1ccc2c(c1)OC[C@@H](C)N(Cc1ccccc1)C[C@@H](C)[C@H](OC)CN(C)C2=O	.	/	/	/	/	/	/
CCCCN(C(=O)c1cc(Cl)nc2ccccc12)c1c(N)n(Cc2ccccc2)c(=O)[nH]c1=O	.	.	.	.	.	27	.
CN1C(=O)c2cc(NC(=O)c3ccc(F)cc3)ccc2OC[C@H]2O[C@@H](CC(=O)NCC3CCCCC3)CC[C@@H]21	.	/	/	/	/	/	/
CCOc1ccc(NC(=O)Cn2cc(C(=O)CC)c3ccccc32)cc1	/	.	.	/	.	41	.
COc1cc(/C=N/NC(N)=S)ccc1OCC(=O)Nc1ccc(C)c(C)c1	.	.	.	.	.	.	/
CCOC(=O)c1cccc(NC(=O)Cn2c(CC(=O)NC)nc3ccccc32)c1	/	.	.	.	.	40.6	.
O=C(N/N=C/c1cccnc1)c1cccc(S(=O)(=O)Nc2cccc(Cl)c2)c1	.	.	/	.	.	31	.
COC(=O)c1c(NC(=O)CSc2ncnc3[nH]ncc23)sc2c1CCC2	/	.	.	.	.	28.8	.
COc1ccc(NS(=O)(=O)c2cccc(C(=O)NN=Cc3ccc(OC)cc3OC)c2)cc1	.	.	.	.	.	26	.
COc1ccc(NC(=O)Nc2ccc3c(c2)C(=O)N([C@@H](C)CO)C[C@@H](C)[C@@H](CN(C)C(=O)Nc2ccc(C(F)(F)F)cc2)O3)cc1	.	/	/	/	/	/	/
C[C@H]1CN([C@@H](C)CO)C(=O)Cc2cc(NC(=O)Cn3cnnn3)ccc2O[C@H]1CN(C)S(=O)(=O)c1ccc(F)cc1	.	/	/	/	/	/	/
Oc1ccc(C=Nc2ccccc2-c2nc3ccccc3[nH]2)c(O)c1	/	.	.	.	.	.	/
O=C(Nc1cccc2ccccc12)/C(=C\c1cccc([N+](=O)[O-])c1)NC(=O)c1cccs1	.	.	.	.	.	.	/
COc1ccc(CCNC(=O)Cn2nnc(C(=O)Nc3ccc(Br)cc3)c2N)cc1OC	.	.	/	.	/	.	/
C[C@@H]1CN([C@H](C)CO)C(=O)Cc2cc(NC(=O)Nc3ccccc3)ccc2O[C@@H]1CN(C)S(=O)(=O)c1ccc(Cl)cc1	.	/	/	/	/	/	/
COc1cccc(-c2cnc(C(O)c3ccc(C)cc3)[nH]2)c1 (centres undefined)	.	/	/	.	/	/	/
COc1cccc(S(=O)(=O)Nc2ccc3c(c2)[C@H]2C[C@@H](CC(=O)NCc4ccccc4F)O[C@@H](CO)[C@H]2O3)c1	.	/	/	/	/	/	/
Cc1cc(C)cc(NC(=O)CSc2nc(N)c(NC(=O)c3ccc(Br)o3)c(=O)[nH]2)c1	.	.	.	.	.	77.2	?
Cc1ccc(C)c(NC(=O)CSc2nc(N)c(NC(=O)c3cccs3)c(=O)[nH]2)c1	.	.	.	.	.	32.6	.
O=C(c1ccc(Cl)cc1)c1cnc(Nc2ccccc2Cl)s1	56.8	.	.	.	.	52.8	.
O=C(N[C@H]1C=C[C@@H](CC(=O)N2CCOCC2)O[C@@H]1CO)c1cccc(F)c1	.	/	/	/	/	/	/
CCc1nnc(NC(=O)c2cccc(S(=O)(=O)N3CCc4ccccc43)c2)s1	.	.	.	.	.	34.3	.
